The text below walks through data of ChEMBL document CHEMBL1961873, “Compounds: GSK PKIS; Assays: Nanosyn kinase panel” (2012).

For experiment [1], the target named is Dual specificity protein kinase CLK3 (Homo sapiens) (UniProt P49761). To be noted: at 1 µM.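 Note: each value is the mean inhibition of CLK3.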
For experiment [2], the target named is Dual specificity tyrosine-phosphorylation-regulated kinase 1A (Homo sapiens) (UniProt Q13627). The settings on record: at 0.1 µM.
Experiment [3] shares this target. The settings on record: at 1 µM.
Experiment [4] concerns the target Dual specificity tyrosine-phosphorylation-regulated kinase 1B (Homo sapiens) (UniProt Q9Y463). The settings on record: at 0.1 µM.
Experiment [5] shares this target. The settings on record: at 1 µM.
In experiment [6] the target is T1, Dual specificity tyrosine-phosphorylation-regulated kinase 2 (Homo sapiens) (UniProt Q92630).
T1 sequence (whole entry): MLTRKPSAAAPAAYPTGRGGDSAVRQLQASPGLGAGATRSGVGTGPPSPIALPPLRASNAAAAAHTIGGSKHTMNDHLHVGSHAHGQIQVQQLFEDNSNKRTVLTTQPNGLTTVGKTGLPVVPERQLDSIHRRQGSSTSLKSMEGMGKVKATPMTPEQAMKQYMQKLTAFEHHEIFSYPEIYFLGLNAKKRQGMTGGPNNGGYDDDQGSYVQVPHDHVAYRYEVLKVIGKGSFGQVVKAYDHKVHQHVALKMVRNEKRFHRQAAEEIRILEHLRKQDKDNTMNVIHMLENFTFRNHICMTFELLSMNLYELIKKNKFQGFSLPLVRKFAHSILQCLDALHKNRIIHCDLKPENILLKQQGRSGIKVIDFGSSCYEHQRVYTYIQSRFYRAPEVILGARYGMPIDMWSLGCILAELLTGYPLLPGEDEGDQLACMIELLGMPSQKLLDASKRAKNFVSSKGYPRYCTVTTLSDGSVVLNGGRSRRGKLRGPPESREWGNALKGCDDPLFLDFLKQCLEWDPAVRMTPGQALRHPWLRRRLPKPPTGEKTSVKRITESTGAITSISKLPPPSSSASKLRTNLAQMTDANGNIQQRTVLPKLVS
The settings on record: at 0.1 µM.

The target of experiment [7] is T1, Dual specificity tyrosine-phosphorylation-regulated kinase 2 (Homo sapiens). The settings on record: at 1 µM.
In experiment [8] the target is Glycogen synthase kinase-3 alpha (Homo sapiens) (UniProt P49840). To be noted: at 0.1 µM.
The target is the same in experiment [9]. The settings on record: at 1 µM.
In experiment [10] the target is Glycogen synthase kinase-3 beta (Homo sapiens) (UniProt P49841). To be noted: at 0.1 µM.
The target is the same in experiment [11]. To be noted: at 1 µM.
Experiment [12] addresses Homeodomain-interacting protein kinase 1 (Homo sapiens) (UniProt Q86Z02). The settings on record: at 0.1 µM.
Experiment [13] shares this target. The settings on record: at 1 µM.
The target of experiment [14] is T2, Homeodomain-interacting protein kinase 4 (Homo sapiens) (UniProt Q8NE63).
T2 sequence (whole entry): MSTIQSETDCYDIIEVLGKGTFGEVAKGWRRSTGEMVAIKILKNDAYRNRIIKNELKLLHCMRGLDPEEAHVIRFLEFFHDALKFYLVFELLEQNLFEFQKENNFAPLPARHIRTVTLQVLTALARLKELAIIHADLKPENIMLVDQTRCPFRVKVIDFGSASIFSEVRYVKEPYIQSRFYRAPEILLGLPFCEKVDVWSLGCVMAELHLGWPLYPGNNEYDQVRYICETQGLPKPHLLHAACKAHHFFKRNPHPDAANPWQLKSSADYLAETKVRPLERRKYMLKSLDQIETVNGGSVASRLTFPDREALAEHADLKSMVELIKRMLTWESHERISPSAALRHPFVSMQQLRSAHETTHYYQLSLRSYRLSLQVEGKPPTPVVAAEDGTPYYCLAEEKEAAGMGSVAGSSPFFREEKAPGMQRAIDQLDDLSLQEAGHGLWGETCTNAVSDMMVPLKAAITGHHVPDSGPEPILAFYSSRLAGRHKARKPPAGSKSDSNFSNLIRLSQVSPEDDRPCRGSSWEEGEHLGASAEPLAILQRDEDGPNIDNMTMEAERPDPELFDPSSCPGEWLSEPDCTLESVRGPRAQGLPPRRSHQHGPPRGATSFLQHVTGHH
To be noted: at 0.1 µM.

Experiment [15] concerns the target T2, Homeodomain-interacting protein kinase 4 (Homo sapiens). The settings on record: at 1 µM.
In experiment [16] the target is Mitogen-activated protein kinase 9 (Homo sapiens) (UniProt P45984). To be noted: at 0.1 µM.
The target is the same in experiment [17]. To be noted: at 1 µM.
Experiment [18] has as its target Mitogen-activated protein kinase 1 (Homo sapiens) (UniProt P28482). To be noted: at 0.1 µM.
The target is the same in experiment [19]. The settings on record: at 1 µM.
Experiment [20] concerns the target Mitogen-activated protein kinase 3 (Homo sapiens) (UniProt P27361). The settings on record: at 0.1 µM.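 Note: each value is a mean inhibition figure.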

The inhibition is the relative decrease from the control value, in per cent.

Glycogen synthase kinase-3 beta (Homo sapiens), sequence (P49841 whole entry, looked up): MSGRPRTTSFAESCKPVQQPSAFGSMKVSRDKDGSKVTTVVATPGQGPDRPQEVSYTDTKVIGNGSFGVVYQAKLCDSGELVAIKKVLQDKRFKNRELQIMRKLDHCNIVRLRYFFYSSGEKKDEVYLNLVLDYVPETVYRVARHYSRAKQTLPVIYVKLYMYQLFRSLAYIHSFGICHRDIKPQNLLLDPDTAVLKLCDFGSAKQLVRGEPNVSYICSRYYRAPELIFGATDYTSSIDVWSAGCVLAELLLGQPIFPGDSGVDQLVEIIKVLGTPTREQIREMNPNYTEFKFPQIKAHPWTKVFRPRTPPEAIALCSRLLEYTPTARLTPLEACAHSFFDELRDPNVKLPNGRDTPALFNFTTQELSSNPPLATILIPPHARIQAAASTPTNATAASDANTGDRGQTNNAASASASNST
Homeodomain-interacting protein kinase 1 (Homo sapiens), sequence (Q86Z02 whole entry, looked up): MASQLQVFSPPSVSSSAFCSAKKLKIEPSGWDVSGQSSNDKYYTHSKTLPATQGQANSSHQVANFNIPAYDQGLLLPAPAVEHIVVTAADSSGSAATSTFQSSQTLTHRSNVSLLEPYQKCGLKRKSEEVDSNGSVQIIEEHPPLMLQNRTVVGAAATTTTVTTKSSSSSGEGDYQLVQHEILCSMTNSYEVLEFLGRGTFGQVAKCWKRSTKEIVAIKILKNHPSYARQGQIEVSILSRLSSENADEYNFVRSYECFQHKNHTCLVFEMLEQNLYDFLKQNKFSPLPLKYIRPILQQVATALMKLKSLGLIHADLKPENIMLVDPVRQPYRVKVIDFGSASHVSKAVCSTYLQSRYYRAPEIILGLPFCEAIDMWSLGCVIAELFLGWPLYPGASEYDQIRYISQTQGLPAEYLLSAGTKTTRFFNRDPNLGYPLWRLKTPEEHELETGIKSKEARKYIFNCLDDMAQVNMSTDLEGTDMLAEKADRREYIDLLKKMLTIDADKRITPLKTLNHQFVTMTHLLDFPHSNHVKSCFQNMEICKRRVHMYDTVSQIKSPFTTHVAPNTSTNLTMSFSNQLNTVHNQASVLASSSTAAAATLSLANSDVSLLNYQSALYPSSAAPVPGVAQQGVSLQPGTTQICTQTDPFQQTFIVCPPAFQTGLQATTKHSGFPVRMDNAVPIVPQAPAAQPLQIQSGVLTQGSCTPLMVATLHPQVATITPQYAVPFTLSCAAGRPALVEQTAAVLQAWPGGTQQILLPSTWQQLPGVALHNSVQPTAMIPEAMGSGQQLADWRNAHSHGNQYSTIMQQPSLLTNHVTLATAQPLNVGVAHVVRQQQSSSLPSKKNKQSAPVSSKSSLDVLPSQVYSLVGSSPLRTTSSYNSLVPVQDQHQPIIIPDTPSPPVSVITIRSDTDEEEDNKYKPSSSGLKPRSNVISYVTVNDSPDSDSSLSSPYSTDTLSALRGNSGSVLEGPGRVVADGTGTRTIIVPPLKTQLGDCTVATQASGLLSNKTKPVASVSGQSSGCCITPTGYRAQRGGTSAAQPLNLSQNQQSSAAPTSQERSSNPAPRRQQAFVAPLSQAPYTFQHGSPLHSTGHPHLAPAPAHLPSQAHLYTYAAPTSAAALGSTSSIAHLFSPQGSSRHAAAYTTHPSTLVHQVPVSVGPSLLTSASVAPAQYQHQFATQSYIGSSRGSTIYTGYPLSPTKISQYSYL
Dual specificity tyrosine-phosphorylation-regulated kinase 1B (Homo sapiens), sequence (Q9Y463 whole entry, looked up): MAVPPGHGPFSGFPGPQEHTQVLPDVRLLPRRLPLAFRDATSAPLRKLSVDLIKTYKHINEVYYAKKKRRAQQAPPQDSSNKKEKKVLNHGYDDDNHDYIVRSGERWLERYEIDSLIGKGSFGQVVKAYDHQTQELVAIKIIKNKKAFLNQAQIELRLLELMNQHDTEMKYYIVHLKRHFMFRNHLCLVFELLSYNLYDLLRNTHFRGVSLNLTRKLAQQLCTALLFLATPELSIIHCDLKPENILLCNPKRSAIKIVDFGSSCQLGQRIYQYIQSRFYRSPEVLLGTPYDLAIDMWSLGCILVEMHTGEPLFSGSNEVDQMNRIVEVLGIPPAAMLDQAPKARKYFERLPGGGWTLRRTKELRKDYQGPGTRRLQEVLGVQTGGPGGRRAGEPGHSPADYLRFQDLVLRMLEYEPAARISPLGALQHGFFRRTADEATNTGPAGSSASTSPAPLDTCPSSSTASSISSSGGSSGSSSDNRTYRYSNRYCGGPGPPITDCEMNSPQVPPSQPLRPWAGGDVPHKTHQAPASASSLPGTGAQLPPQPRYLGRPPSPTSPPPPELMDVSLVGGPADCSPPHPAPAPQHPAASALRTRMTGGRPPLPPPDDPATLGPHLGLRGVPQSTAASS
Mitogen-activated protein kinase 1 (Homo sapiens), sequence (P28482 whole entry): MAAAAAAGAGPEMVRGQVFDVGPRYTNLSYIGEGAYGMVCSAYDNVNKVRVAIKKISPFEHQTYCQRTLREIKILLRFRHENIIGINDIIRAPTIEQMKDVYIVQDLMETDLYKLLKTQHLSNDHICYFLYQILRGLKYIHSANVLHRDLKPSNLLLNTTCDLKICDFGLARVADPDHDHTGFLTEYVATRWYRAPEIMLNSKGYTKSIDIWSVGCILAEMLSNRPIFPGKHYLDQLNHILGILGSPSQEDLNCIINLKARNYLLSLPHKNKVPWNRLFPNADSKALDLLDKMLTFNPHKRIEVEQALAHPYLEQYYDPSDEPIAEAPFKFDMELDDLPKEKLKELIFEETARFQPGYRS
Mitogen-activated protein kinase 9 (Homo sapiens), sequence (P45984 whole entry, looked up): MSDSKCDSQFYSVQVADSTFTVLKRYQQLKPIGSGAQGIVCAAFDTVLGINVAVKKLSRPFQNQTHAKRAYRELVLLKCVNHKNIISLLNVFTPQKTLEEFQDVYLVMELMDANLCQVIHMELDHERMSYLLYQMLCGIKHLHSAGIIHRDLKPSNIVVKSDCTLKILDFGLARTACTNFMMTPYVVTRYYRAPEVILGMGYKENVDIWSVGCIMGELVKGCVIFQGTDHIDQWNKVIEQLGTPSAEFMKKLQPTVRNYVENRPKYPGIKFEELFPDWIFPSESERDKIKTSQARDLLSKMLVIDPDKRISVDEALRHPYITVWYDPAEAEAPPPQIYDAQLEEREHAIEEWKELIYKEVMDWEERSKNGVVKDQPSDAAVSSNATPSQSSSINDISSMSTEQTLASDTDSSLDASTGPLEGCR
Glycogen synthase kinase-3 alpha (Homo sapiens), sequence (P49840 2-483 limits assumed): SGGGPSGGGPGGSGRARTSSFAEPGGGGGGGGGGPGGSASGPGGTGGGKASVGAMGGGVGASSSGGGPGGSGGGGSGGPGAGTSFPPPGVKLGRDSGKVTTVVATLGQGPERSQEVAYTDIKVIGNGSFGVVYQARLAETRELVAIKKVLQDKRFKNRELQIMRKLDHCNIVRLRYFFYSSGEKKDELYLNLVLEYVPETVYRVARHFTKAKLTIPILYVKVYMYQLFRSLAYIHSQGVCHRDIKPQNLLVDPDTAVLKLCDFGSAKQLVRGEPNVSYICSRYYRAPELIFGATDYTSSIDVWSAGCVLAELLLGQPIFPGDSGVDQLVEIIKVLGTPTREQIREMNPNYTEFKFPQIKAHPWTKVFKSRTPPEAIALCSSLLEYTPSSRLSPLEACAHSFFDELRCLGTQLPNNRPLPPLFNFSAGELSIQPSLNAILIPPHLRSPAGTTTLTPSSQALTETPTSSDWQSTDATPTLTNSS
Dual specificity protein kinase CLK3 (Homo sapiens), sequence (P49761 whole entry, looked up): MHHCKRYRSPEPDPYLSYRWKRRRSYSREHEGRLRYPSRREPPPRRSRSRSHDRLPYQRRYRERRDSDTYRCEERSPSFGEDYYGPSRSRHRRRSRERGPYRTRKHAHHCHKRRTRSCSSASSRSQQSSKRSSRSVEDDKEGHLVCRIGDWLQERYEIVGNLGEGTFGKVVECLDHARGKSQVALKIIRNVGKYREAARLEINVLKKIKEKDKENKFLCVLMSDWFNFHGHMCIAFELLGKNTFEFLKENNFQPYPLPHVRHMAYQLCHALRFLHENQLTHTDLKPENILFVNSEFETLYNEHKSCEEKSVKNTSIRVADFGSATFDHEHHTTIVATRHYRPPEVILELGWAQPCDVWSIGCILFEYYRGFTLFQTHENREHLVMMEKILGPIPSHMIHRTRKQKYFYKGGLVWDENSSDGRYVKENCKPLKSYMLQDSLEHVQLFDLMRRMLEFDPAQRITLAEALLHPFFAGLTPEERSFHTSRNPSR
Mitogen-activated protein kinase 3 (Homo sapiens), sequence (P27361 whole entry): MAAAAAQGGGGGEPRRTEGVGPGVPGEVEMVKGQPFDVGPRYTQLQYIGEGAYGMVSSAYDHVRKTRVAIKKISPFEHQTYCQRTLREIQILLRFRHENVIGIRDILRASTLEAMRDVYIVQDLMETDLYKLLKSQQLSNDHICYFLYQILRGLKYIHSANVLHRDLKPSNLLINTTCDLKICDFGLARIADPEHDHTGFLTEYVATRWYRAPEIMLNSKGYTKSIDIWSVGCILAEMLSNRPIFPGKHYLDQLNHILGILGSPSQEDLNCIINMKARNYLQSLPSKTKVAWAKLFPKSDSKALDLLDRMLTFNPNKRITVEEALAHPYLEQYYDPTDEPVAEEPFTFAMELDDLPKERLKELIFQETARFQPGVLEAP

Turning to `CCc1nn2ncccc2c1-c1ccnc(NC2CC2)n1`, the inhibition in experiment [1] was 0.97%; in experiment [2] it was 1.95%; in [3], 4.71%; in experiment [4] it was 1.01%; in experiment [5], 5.27%; in experiment [6], 1.81%. In addition, the inhibition in experiment [7] was 10.9%; in experiment [8], 6.96%; in experiment [9], 9.03%; in experiment [10], 6.18%; in experiment [11] it was 7.53%; in experiment [12], -1.75%. The inhibition turned out to be 9.32% in [13]; 2.35% in [14]; 20.9% in experiment [15]; 2.47% in [16]; 5.7% in experiment [17]; 1.85% in [18]. Further, the inhibition in experiment [19] was 3.78%; in experiment [20] it was -0.55%.
Turning to `CCn1c(-c2nonc2N)nc2c(C#CC(C)(C)O)nc(OC[C@H](N)c3ccccc3)cc21`, the inhibition came to 0.92% in experiment [1]; 1.72% in [2]; 2.24% in experiment [3]; 0.98% in experiment [4]; 2.57% in experiment [5]; 3.62% in experiment [6]. Also, the inhibition was 4.79% in experiment [7]; 36.8% in [8]; 73.6% in [9]; 30% in experiment [10]; 71.2% in experiment [11]; -1.18% in experiment [12]. Also, the inhibition in [13] came to 12.3%; in experiment [14] it was 3.08%; in [15], 6.13%; in [16], 7.43%; in experiment [17] it was 9.81%; in experiment [18], 2.37%. The inhibition in [19] came out at 5.04%; in experiment [20] it was 3.72%.
In the case of `CC(=O)NCc1cccc(C#Cc2cncnc2Nc2ccc(OCc3cccc(F)c3)c(Cl)c2)c1`, the inhibition in [1] came to 0.27%; in experiment [2], 1.8%; in [3], 6.71%; in experiment [4] it was 0.66%; in experiment [5], 1.17%; in [6], 1.17%. Further, the inhibition is -0.66% in experiment [7]; 3.24% in experiment [8]; 8.35% in experiment [9]; 2.82% in experiment [10]; 7.42% in experiment [11]; -1.17% in experiment [12]. Also, the inhibition was 0.08% in experiment [13]; -1.54% in [14]; 2.87% in experiment [15]; 0.88% in experiment [16]; 0.54% in [17]; 0.71% in experiment [18]. Also, the values for the inhibition in experiment [19] and in experiment [20] were 1.78% and -0.54%, respectively.
`CCCN(CCS(C)(=O)=O)Cc1ccc(-c2ccc3ncnc(Nc4ccc(OCc5cccc(F)c5)c(Cl)c4)c3c2)o1`: the inhibition was found to be 3.58% in [1]; 4.83% in experiment [2]; 10.8% in experiment [3]; 4.87% in [4]; 10.4% in [5]; 1.93% in experiment [6]. The inhibition was found to be 2.03% in experiment [7]; 7.55% in [8]; 9.2% in experiment [9]; 6.85% in [10]; 10.2% in experiment [11]; 6.46% in experiment [12]. The inhibition was 11.6% in experiment [13]; 3.01% in experiment [14]; 9.25% in [15]; 2.74% in [16]; 4.94% in [17]; 1.68% in [18]. For the same molecule, the inhibition in [19] is 3.24%; in [20] it was 1.75%.
For `c1ccc(-c2nc3n(c2-c2ccc4c(c2)OCO4)CCC3)nc1`, the inhibition in [1] was 1.02%; in experiment [2], 1.52%; in [3] it was 6.32%; in experiment [4], 1.24%; in experiment [5] it was 5.19%; in experiment [6], 1.61%. For the same molecule, the inhibition in experiment [7] is 1.95%; in [8], 1.93%; in experiment [9], 5.52%; in experiment [10], 2.03%; in experiment [11], 6.89%; in [12], 0.04%. The inhibition in experiment [13] is 0.44%; in experiment [14], -0.4%; in experiment [15] it was -0.33%; in experiment [16], 1.36%; in [17], 1.96%; in experiment [18], -0.55%. Besides, the inhibition in [19] stood at 0.62%; in experiment [20] it was 0.29%.
Take `CS(=O)(=O)CCNCc1ccc(-c2ccc3ncnc(Nc4ccc(OCc5ccccc5)c(C(F)(F)F)c4)c3c2)o1`: the inhibition in experiment [1] was 0.19%; in experiment [2], 2.36%; in [3] it was 4.91%; in [4], -2.07%; in experiment [5], -0.6%; in experiment [6] it was 3.17%. In addition, the inhibition in experiment [7] was 0.91%; in experiment [8], 3.36%; in experiment [9], 3.82%; in experiment [10] it was 3.13%; in experiment [11], 3.51%; in [12] it was -3.76%. Further, the inhibition in experiment [13] is -0.23%; in experiment [14] it was -0.74%; in [15], -1.78%; in experiment [16] it was 2.51%; in experiment [17], 0.92%; in experiment [18] it was 4.58%. Also, the inhibition in experiment [19] is 5.24%; in experiment [20] it was 3.56%.
